Measurements taken from PubChem BioAssay AID588827 (Broad Institute, 2011).
In all, about 2,400 compounds went through this assay and about 20 (0.8%) were called active. Another 19% or so got no clear call; they are omitted.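 The calls were made as follows: active = fitted half-maximal concentration for signal decrease at or below twice the top tested dose, in every repeat run; inconclusive = repeat runs disagree, or flat partial inhibition, or poor fit; inactive = all runs flat, wrong-direction or potency beyond limit.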 These entries were drawn from the full list. Measured potencies and affinities stand elsewhere.

Assay: decrease of heat-induced HSF-1 GFP reporter, dose response, NIH3T3 R4 cells, GFP/RFP, cherry-pick, set 4 (AID 588827);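 also: 0% = neutral control wells and -100% = didemnin B at 400 nM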
Settings: NIH3T3 R4 HSF-1 GFP reporter, heat shock, 48 h; series mostly up to 19.5 µM; activity change, negative = inhibition: at the top concentration

Activity change, negative = inhibition, inactive:
O=C(CCCc1nc(-c2ccccc2Cl)no1)NC1CCCC1 8.17%
COc1ccc(CC(C)Nc2cccc(SC)c2)cc1 (stereo unspecified) -7.7%
O=C(CN(Cc1ccccc1Cl)S(=O)(=O)c1ccc(Cl)cc1)N/N=C/c1ccc(C(=O)O)cc1 2.93%
Cc1ccc(N=Nc2ccc3ccccc3c2O)cc1 6.26%
C=CCn1c(=NC(=O)C2CC2)sc2cc(NC(C)=O)ccc21 2.06%
CCCCNC(=O)C(=O)N/N=C/c1ccc(C(=O)OC)cc1 -8.74%
O=c1cc(-c2ccccc2)c2ccc(O)cc2o1 -13%
CC(=O)c1ccc(NC(=O)C2CCN(S(=O)(=O)c3cccc4cccnc34)CC2)cc1 -9.15%
COc1ccc(NC(=S)Nc2ccc(F)cc2)c(OC)c1 -12.6%
O=C(CSc1ccc(Br)cc1)Nc1ccccc1N1CCOCC1 -9.45%
COc1cc(C(=O)N2CCSCC2)ccc1OC1CCN(C(C)=O)CC1 -1.88%
COc1ccccc1Oc1ccc2c(c1)C(=O)N(c1ccc(Br)c3cccnc13)C2=O -24.3%
Cc1c(Cl)cccc1NC(=O)Nc1cnccn1 -29.6%
CCN(CC)c1ccc(CNc2nc3ccccc3n2CCN2CCOCC2)cc1 -31.2%
CN(C(=O)c1ccc2c(c1)SC1=NS(=O)(=O)CCN12)C(c1ccccc1)c1ccccc1 4.39% [at 10 µM]
O=c1o[nH]c(-c2ccccc2)c1-c1ccccc1 5.38%
O=C(Nc1cccc(Cl)c1)N1CCOCC1 -24.5%
CCOC(=O)C1(Cc2ccc(OC)cc2)CCN(C(=O)c2csc(C)n2)CC1 -3.83%
Cc1ccccc1-c1nc2sc3c(c2c(=O)n1N)CCCC3 -10.4%
Cn1c(=O)cc(SCC(=O)N2CCN(C(=O)c3ccco3)CC2)c2ccccc21 -11.5%
Cc1[nH]c2ccccc2c1C(C[N+](=O)[O-])c1cccs1 (stereo unspecified) -1.12%
COc1cccc(-c2cc3nc4c(c(NCC(C)(C)CN(C)C)n3n2)CCCC4)c1 -15.6%
CCOc1ccc(NC(=O)C2CCCN(c3nn4c(=O)cc(C)nc4s3)C2)cc1 (stereo unspecified) 9.81%
Cc1ccc2nc(-c3ccccc3NC(=O)CCC(=O)O)c(=O)[nH]c2c1 11.3%
N#CC1=C(N)Oc2cc(N)ccc2C1c1ccccc1Cl (stereo unspecified) -13.4%
Cc1cc(Nc2ccc3c(c2)OCCO3)c2cc(Cl)ccc2n1 -28.1%
CCn1nc(C)c(/C=N/NC(=O)c2c[nH]c3ccccc23)c1C 4.32%
N#Cc1c(N)nc(SCc2ccncc2)c(C#N)c1-c1cccs1 -23%
CCOc1ccc(N(CC(=O)NC2CCCCC2)C(=O)CCC(=O)Nc2nc(C)cs2)cc1 -1.1%
CCSc1nnc(-c2ccc(S(=O)(=O)NCc3cccs3)cc2)o1 -22.9%
O=C(c1cc2c(s1)-c1ccccc1OC2)N1CCN(c2ccccc2)CC1 -1.28%
Cc1cc(/C=C2/C(=O)NN(c3ccccc3)C2=O)c(C)n1-c1ccc(O)cc1 -1.39%
C/C(=N\Nc1nncc2ccccc12)c1ccc(Cl)c([N+](=O)[O-])c1 4.2%
Cc1cc(Cl)ccc1OCCCC(=O)N1CCOCC1 4.58%
CCC(NC(=S)NC1CCCCC1)c1ccccc1 (stereo unspecified) 3.39%
CCN(CC(=O)Nc1c(F)cccc1F)C(=O)Cc1n[nH]c(=O)c2ccccc12 -8.1%
COC(=O)C1=C(C)N(CCCC(=O)O)C(=O)NC1c1ccc(C#N)cc1 (stereo unspecified) -11.5%
O=C(CN1CCCCC1)Nc1cccc2c1OCO2 -20.8%
CC(CN1CCOCC1)OC(=O)C(c1ccccc1)c1ccccc1 (stereo unspecified) 3.47%
O=C(O)CSCC(=O)Nc1ccc(C2CCCCC2)cc1 -19.7%
Cc1ccnc(NC(c2ccsc2)c2ccc3ccc(C)nc3c2O)c1 (stereo unspecified) 77.1%
COc1ccc2nnc(-c3ccc(C(F)(F)F)cc3)n2n1 -29%
O=C1CCCC/C1=N\Nc1ccc(C2CCCCC2)cc1 -12.6%
COc1ccc(C(=O)C2CCCN(S(=O)(=O)c3ccccc3F)C2)c(C)c1 (stereo unspecified) -19.3%
Cc1cc(S(=O)(=O)N2CCN=C2c2ccccc2)c(C)cc1Cl -13.8%
COc1cc(/C=N/N=C2/C(=O)Nc3ccccc32)cc(OC)c1O -6.39%
O=C(NCc1ccco1)C(=O)NCC(c1ccco1)N1CCOCC1 (stereo unspecified) -10.2%
CCOC(=O)C1(CCOc2ccccc2)CCN(Cc2cccc(-n3cccn3)c2)CC1 19%
CC(=O)N/N=C(\C)CC(=O)NC(C)(C)C 6.32%
C=CCn1c(C)cc(C(=O)CSc2nnc(NC(C)C)s2)c1C -14.3%
CCCCN1CNC(=S)N(c2ccc(C(=O)OCC)cc2)C1 -9.47%
COc1ccc(-c2oc3ccccc3c2C(=O)Oc2ccccc2)cc1 0.138%
Cc1ccc(-c2nn(-c3ccccc3)cc2CN(C)C(=O)CCC(=O)O)cc1C -15.5%
O=[N+]([O-])c1cccc(-c2nnc(-c3ccccc3)o2)c1 -13.4%
Cc1ccc(C(=O)N/C(=C/c2ccco2)C(=O)Nc2cccc(C(=O)O)c2)cc1 -3.67%
Cc1cccc(OCC(=O)Nc2cccc(C(=O)NCC(C)C)c2)c1 -11.5%
COc1ccc(C2NS(=O)(=O)N=C2N)cc1 (stereo unspecified) -1.94%
CC(=O)C1C(=O)c2c(cccc2[N+](=O)[O-])C1=Nc1ccc(S(N)(=O)=O)cc1 (stereo unspecified) -10.1%
CCOC(=O)N1CCN(S(=O)(=O)c2ccc3c(c2)OCC(=O)N3)CC1 -10.4%
Cc1ccc(-c2cn(-c3ccccc3)c(=S)[nH]2)cc1C -10%
O=C(Nc1ccccc1N1CCCCC1)C1CCN(C(=O)c2ccc(Cl)cc2)CC1 -15.7%
CCOC(=O)c1c(NC(=O)CSc2nnc(-c3c[nH]c4ccccc34)n2C)sc2c1CCCC2 -23.8%
O=C(NCCCn1ccnc1)C(=O)NCC1OCCN1S(=O)(=O)c1cc(F)ccc1F (stereo unspecified) -8.72%
O=C(O)CCSc1nnc(-c2ccc3c(c2)OCO3)o1 1.52%
Cc1c(C(=O)c2no[n+]([O-])c2C(=O)c2cnn(C)c2C)cnn1C 12.6%
O=S(=O)(Nc1cccc(Oc2cnccn2)c1)c1ccc(F)cc1 -8.07%
CCOc1cc(/C=N/NC(=O)c2cccc(S(=O)(=O)N3CCOCC3)c2)ccc1OCC(=O)N(C)C -8.98%
Cc1ccc(-c2cc3c(N=O)c4ccccc4c-3n[nH]2)cc1 9.74%
CCCN(CCC)C(=O)CSc1nc2ccsc2c(=O)n1NC(=O)c1ccccc1 -0.911%
COc1cccc(C(c2sc3nc(C)nn3c2O)N2CCN(C(=O)c3ccco3)CC2)c1 (stereo unspecified) -17.6%
Cn1c(=O)c2ccccc2n(Cc2ccccc2Cl)c1=O -29.6%
O=C(CCl)NC(Cc1ccccc1)c1ccccc1 (stereo unspecified) 9.09%
COC(=O)c1cc(S(=O)(=O)NCCc2ccccc2)c[nH]1 -14.9%
O=C(CCl)N=c1sccn1Cc1ccc(Cl)cc1Cl -29.8%
Cc1ccc(S(=O)(=O)N2CCN(CC(=O)N/N=C\c3ccncc3)CC2)cc1 -9.13%
O=C(O)c1ccc2nc(-c3ccccc3)sc2c1 -4.16%
Cn1c(=O)c2c(SCC(=O)N3CCCc4ccccc43)nc(C3CC3)nc2n(C)c1=O -16.5%
Cc1ccc(C)c(NC(=O)COc2coc(CN3CCc4ccccc4C3)cc2=O)c1 -27.9%
Cc1ccc2[nH]c(=O)c(CN(C(=O)c3cccc([N+](=O)[O-])c3)C(C)C)cc2c1 -24.7%
O=C(Nc1ccc(S(=O)(=O)N2CCOCC2)cc1)c1ccc(Cl)cc1Cl -21.7%
COC(=O)c1nn(-c2ccc3c(c2)CCN3C(C)=O)cc1O 21.1%
Cc1cc(C)c2[nH]c(=O)c(C(c3nnnn3CC3CCCO3)N3CCC(C)CC3)cc2c1 (stereo unspecified) -26.5%
N=C(N)SCc1ccccc1Cl 19.3%
COc1ccc(C(=O)NCc2nnc(SCC(=O)N3CCC(C)CC3)o2)cc1OC -11.6%
O=C(Cn1nc2ccccc2n1)N/N=C/c1cc([N+](=O)[O-])ccc1O 6%
O=C(Oc1ccccc1Cl)c1ccc(-n2cncn2)nc1 -8.84%
COc1ccc(S(=O)(=O)N2CCCCCC2)cc1C(=O)OCC(=O)NC(C)(C)C -11.8%
Nc1ccccc1-c1nc2ccccc2s1 -7.02%
COc1ccc(S(=O)(=O)N2CCCC2)cc1C(C)C -16.1%
O=C(N1CCCCC1)N1CCN(S(=O)(=O)c2ccccc2)CC1 -11.3%
Cc1nc2sccn2c(=O)c1S(=O)(=O)Nc1ccc(N2CCOCC2)c(Cl)c1 -25.3%
COC(=O)c1cccc(NC(=O)CN2CCN(Cc3ccccc3)CC2)c1 2.65%
CN1CCc2c(sc(/N=C/c3cc(C(C)(C)C)ccc3O)c2C#N)C1 3.37%
COc1ccc2[nH]c3c(=O)n(CCCN4CCOCC4)cnc3c2c1 -12.4%
CCO/C(C)=C1/SC(=S)NC1=O 3.62%
c1ccc(OCCSc2nc3ccccc3o2)cc1 -18%
COc1cc(NC(=O)c2cc(C)nc3ccccc23)cc(OC)c1 -25.1%
COc1cccc(C(=O)c2c[nH]c(C(=O)NCc3ccco3)c2)c1 -5.49%
COc1ccc(CNC(=O)c2cnc3scc(C)n3c2=O)cc1 -20.1%
COc1ccc(Cl)cc1C(=O)NCC(=O)OCc1ccccc1 8.73%
O=C(CCNC(=O)c1ccc(Cl)cc1)Nc1ncccc1O -4.94%
CCCCOC(=O)CSCC(=O)Nc1cc(C)on1 2.2%
CCN(CC)S(=O)(=O)c1ccc2c(c1)c(=O)c(C(=O)NCc1ccco1)cn2C -6.4%
CC(=O)N(c1ccc2oc(=O)sc2c1)S(=O)(=O)c1ccc(C(=O)O)cc1 -1.71%
CCOC(=O)c1cc(S(=O)(=O)N2CCc3ccccc32)cn1C -12.5%
Fc1ccccc1N1CCN(Cc2cc(-c3ccccc3)on2)CC1 -10.8%
CCc1ccccc1NC(=O)CSc1nnc(-c2ccncc2)o1 -11.8%
COCCNC(=O)C(OC(=O)c1cccs1)c1ccccc1 (stereo unspecified) 2.58%
COc1ccc(CCNC(=O)CN(c2ccc(OC)c(OC)c2)S(C)(=O)=O)cc1OC -22.4%
CCC(NC(=S)NCc1ccccc1)C(=O)O (stereo unspecified) 29.3%
CCOCCn1c(SCC(=O)OCc2ccccc2)nc2c1c(=O)[nH]c(=O)n2C -11.3%
CC(C)c1nc2ccccc2c2nnc(SCC(=O)NCc3ccco3)n12 -7.5%
CC(=O)Nc1ccc(-c2cn3c(n2)SCC3)cc1 -4.99%
CC1(C)Cc2nc3[nH]c(=S)n(-c4ccccc4)c(=O)c3cc2CO1 -13.3%
Cc1ccc(S(=O)(=O)c2ccc(Oc3ccccc3)cc2)cc1 -11%
CC1CCCN(c2ncnc3c2cnn3-c2ccc(Cl)cc2)C1 (stereo unspecified) -10.3%
COc1ccc(Cn2nnnc2C(c2cc3cccc(C)c3[nH]c2=O)N2CCN(C)CC2)cc1 (stereo unspecified) 7.29%
CC(C)c1ccc(NC(=O)N(CCc2nc3ccccc3[nH]2)C2CCCC2)cc1 78.7%
CCCS(=O)(=O)N1CCc2cc(OC)c(OC)cc2C1 -3.49%
CCC(Sc1nc2cc(OC)c(OC)cc2c(=O)n1CCc1ccc(S(N)(=O)=O)cc1)C(=O)NCCOC (stereo unspecified) 16.7%
O=C(N/N=C/c1ccccn1)c1ccc([N+](=O)[O-])cc1 -24.2%
CN(C)c1ccc(CNc2ccc3c(c2)ncn3C(C)(C)C)cc1 -15.9%
COc1cccc(-n2nc(-c3ccnn3-c3cccc(Cl)c3)c(=O)n(C)c2=O)c1 -21.5%
CCOC(=O)c1cc2sccc2n1CC(=O)Nc1ccc(OC)cc1 -14.8%
Cc1cccc(-c2ocnc2C(=O)N2CCN(C(=O)c3cccs3)CC2)c1 -4.21%
CCOC(=O)c1c(C)nc2c(C)cccn12 -16.6%
CC(C)(C)C(=O)OCc1nc(-c2ccc3c(c2)OCCO3)cs1 9.21%
Cc1nn(C(C)(C)C)c(C)c1/C=N/OC(=O)Nc1ccc(Cl)c(Cl)c1 -12.2%
Nc1nc(CSC(=S)N2CCCCC2)nc(Nc2ccccc2)n1 -2.27%
NS(=O)(=O)c1ccc(NC2=CC(=O)C(=O)c3ccccc32)cc1 -43.6%
Cn1c(NC(=O)c2ccccc2NC(=O)C(C)(C)C)nc2ccccc21 -22.4%
